Screening results from PubChem BioAssay.
CtBP-E1A inh = CtBP/E1A binding inhibition. AlphaScreen GST-E1A/His-CtBP binding, 1536-well; hits give low values. activity change, % (no concentration beside the values). hit rate 0.49% among 340,000
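GST-E1A and His-tagged CtBP (125 nM each as 5X stock) were preincubated with pin-transferred compound for 2 h at 37 °C in the dark, then glutathione donor and nickel acceptor beads were added for 1 h before AlphaScreen reading.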
Six1-Eya2 blk = blocks human Six1 binding to Eya2; activity change, % (test concentration not listed); AID 651725; AlphaScreen GST-Six1/His-Eya2 binding, biochemical; hits give low values; hit rate 0.56% among 360,000
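Six1/Eya2 binding was read as AlphaScreen signal after compounds were pinned into GST-Six1 plus His-tagged Eya2 (5X stock 250/500 nM) in pH 8.0 Tris/NaCl/TCEP buffer, beads added, then incubated 1 h, 37 C, dark.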
KDM4E inh = inhibitors of human JMJD2E histone demethylase; AID 2147; hit rate 1.6% among 230,000; JMJD2E catalytic domain, FDH-coupled NADH fluorescence (FDH is formaldehyde dehydrogenase); Potency, µM (top dose mostly 57.1 µM), inactives show at the top dose activity change, negative = inhibition, actives largely listed as inhibitors; active = well fitted inhibition curve with a large enough effect, not every such curve was filed as active; inconclusive = small, poorly fitted or top-dose-only effect, or another doubt; inactive = no such curve, though single readings can be large or run the other way;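 also: potency is read from the fitted curve at half-maximal effect; 0% = wells with enzyme and -100% = buffer wells without enzyme; nearly all actives have a fitted effect of over 50% in size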
KCNH2 3.1 inh = blocks the human KCNH2 3.1 channel isoform. U2OS KCNH2 3.1, thallium flux FluxOr; hits give low values. hit rate 0.95% among 340,000. activity change, % (tested at about 1.8 µM);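 active = maximum activity change below -70%; inconclusive = maximum activity change from -70% to -50%; inactive = maximum activity change above -50%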;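 also: thallium influx rate constant from kinetic fluorescence after stimulation buffer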
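Thallium flux read-out: FluxOr dye with Red40 quencher in HBSS/HEPES, 45 min at RT. Rate constants from kinetic reads were normalized to positive and negative DMSO controls. Cells: U2OS virally expressing the 3.1 isoform.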
KCNH2 WT inh = blocks the wildtype human KCNH2 potassium channel; Q12809; U2OS, BacMam KCNH2, thallium flux FluxOr; hits give low values; activity change, % at 1.84 µM; hit rate 0.37% among 340,000;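 active = maximum activity change below -70%; inconclusive = maximum activity change between -70% and -50%; inactive = maximum activity change above -50%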
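U2OS cells were transduced with wild-type KCNH2 virus (2.03 x 10^8 / mL) for 4 h at room temperature, then cultured overnight at 37 C. Thallium flux was read with FluxOr dye. Rate constants were normalized to DMSO controls.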
* = called active by the depositor; i = inactive; ? = inconclusive; nt = no result given. Rows were chosen to be rich in hits. Some 2% of all compounds tested hit in one or more screens of this group. Rule as the data show it, unless noted: active = activity change below about -65%; inconclusive = mostly about -30% to -63%; inactive = weaker than that. Unless noted, % is scaled to controls: 0 for no effect and ±100 for the full control effect.

SMILES | CtBP-E1A inh | Six1-Eya2 blk | KDM4E inh | KCNH2 3.1 inh | KCNH2 WT inh
Cc1ccc2c(CN3CC=C(c4ccccc4)CC3)cc(=O)oc2c1C | -1.4 | -4.2 | 25.1µM* | -1.5 | -6.1
CN(C)[C@@H]1C(=O)C(C(N)=O)=C(O)[C@@]2(O)C(=O)C3=C(O)c4c(O)ccc(Cl)c4[C@@](C)(O)C3C[C@@H]12 (stereo partly specified) | -23.8 | -1.7 | 3.6% | 3.8 | 1.9
COC(=O)C1=C(c2ccc(Cl)c(C(F)(F)F)c2)C[C@@H]2CC[C@H]1N2C(=O)NCC1CC1 | 1.8 | 0.2 | nt | -10.1 | 4.5
Cc1c(C=O)c2ccccc2n1Cc1ccccc1 | 9.9 | -1.7 | nt | 2.8 | 8.5
O=C1NC(=O)C(=Cc2csc3ccccc23)C(=O)N1 | nt | -13.4 | ? | -180.3* | -208.9*
CCOC(=O)C1CCN(Cc2ccc(Cl)nc2)CC1 | 1.5 | -0.6 | nt | -3.1 | -74.5*
c1cncc(CNC2CCCC2)c1 | nt | 3.1 | 22.4µM* | 13.3 | nt
CN(C)C1C(=O)C(C(N)=O)=C(O)[C@@]2(O)C(=O)C3=C(O)c4c(O)cccc4[C@@](C)(O)C3[C@H](O)C12 (stereo partly specified) | nt | nt | 2µM* | nt | nt
COC(=O)C1=C(c2cccc(OCc3ccccc3)c2)C[C@@H]2CC[C@H]1N2C(=O)NC1CCN(Cc2ccccc2)CC1 | -18.2 | -11.4 | nt | 6.4 | 20.8
O=S1(=O)N(CCN2CC=C(c3c[nH]c4cc(F)ccc34)CC2)c2cccc3c2N1CCC3 | -15.7 | -3.8 | 15.8µM* | -19.9 | 9.3
CN1CCC(c2c[nH]c3ccccc23)C1 (stereo unspecified) | nt | -8.9 | 22.4µM* | -8.3 | 17.6
O=c1cc(-c2ccc(O)c(O)c2)oc2cc(O)cc(O)c12 | ? | ? | 12.6µM* | -23.9 | -1.6
CCCCCCN1CCN(c2ccc(Cl)cc2)CC1 | -7.9 | -18.2 | ? | -4.8 | i
CC(Cc1ccc(O)cc1)NCC(O)c1ccc(O)c(O)c1 (stereo unspecified) | 4.0 | -26.9 | nt | -17.5 | -33.1
CN(C)[C@@H]1C(=O)C(C(N)=O)=C(O)[C@]2(O)C(=O)C3=C(O)c4c(O)cccc4[C@@](C)(O)[C@H]3[C@H](O)[C@@H]12 | nt | nt | 11.2µM* | nt | nt
COc1ccc2[nH]c(C)c(CCNCc3cc(OC)c(OC)c(OC)c3)c2c1 | 3.6 | -9.1 | ? | -3.1 | -10.2
Fc1ccccc1CNC1CN2CCC1CC2 (stereo unspecified) | 1.0 | 7.6 | -0.2% | 6.2 | 0.9
O=C1NC(=O)C(=C/C=C/c2coc3ccc(Br)cc3c2=O)C(=O)N1 | nt | nt | -6.4% | nt | nt
Cc1ccsc1C(=O)C1CCCN(Cc2cccn2-c2ccccn2)C1 (stereo unspecified) | -7.3 | -12.3 | 12.8% | -75.3* | -26.1
Cc1ccc(N2C(=O)NC(=O)/C(=C/C=C/c3ccco3)C2=O)cc1 | 1.9 | -2.9 | -22.1% | -1.2 | 5.9
CCOc1ccc(CN2CCN(C(=O)Cc3ccccc3)CC2)cc1 | 10.1 | -3.0 | nt | -0.2 | -6.7
Cc1cccc(CN2CCN(Cc3ccc(Cl)cc3)CC2)c1 | -3.9 | -11.6 | 15.8µM* | ? | 37.2
CC(C)N1CC=C(c2c[nH]c3ccccc23)CC1 | 20.6 | 11.2 | ? | -25.7 | 7.8
CC(=O)Nc1ccccc1C(=O)OCC(=O)Nc1ncccn1 | -0.3 | -2.5 | nt | 2.1 | -10.2
Cc1ccc(N2C(=O)NC(=O)/C(=C/c3cnn(-c4ccc(C)cc4)c3)C2=O)cc1 | 7.5 | 1.3 | -1.7% | -28.3 | -5.7
SMILES | CtBP-E1A inh | Six1-Eya2 blk | KDM4E inh | KCNH2 3.1 inh | KCNH2 WT inh
O=C1CCN(C(=O)CNC(=O)Cc2ccccc2)CC1 | 0.0 | 8.5 | 9.6% | -4.7 | 4.7
COC1CCC(OC2CC(C3(C)CCC4(CC(O)C(C)C(C(C)/C=C(\C)C(=O)C(C)CC(C)C(=O)O)O4)O3)OC3(OC(C4OC(O)(CO)C(C)CC4C)CC3C)C2C)OC1C (stereo unspecified) | -0.2 | 2.9 | nt | 19.7 | -21.9
COc1ccc2c(CN3CC=C(c4ccccc4)CC3)cc(=O)oc2c1 | -14.8 | 8.3 | ? | 7.0 | -0.1
CC(N)[C@H](O)c1ccc(O)c(O)c1 (stereo partly specified) | nt | nt | 5.62µM* | nt | nt
Cc1cc(Cl)ccc1C(=O)C1CCCN(C2CCSCC2)C1 (stereo unspecified) | -1.0 | -21.0 | -0.8% | -87.0* | -34.0
COC(=O)C1=C(c2ccc(Cl)c(C(F)(F)F)c2)C[C@@H]2CC[C@H]1N2C(=O)NCc1cc(C)oc1C(F)(F)F | -2.0 | 3.5 | nt | -89.1* | -11.0
O=C1NC(=O)N(c2ccccc2)C(=O)/C1=C\C=C\c1ccccc1 | 2.6 | -8.3 | 3.98µM* | 11.1 | 17.7
O=C1CC[C@]2(O)C3Cc4ccc(O)c5c4C2(CCN3CC2CC2)C1O5 (stereo partly specified) | nt | nt | 7.0% | nt | nt
O=C(O)Cc1cnc[nH]1 | -2.9 | -4.9 | 14.1µM* | -7.8 | -5.6
CN(C)[C@@H]1C(=O)C(C(N)=O)=C(O)[C@@]2(O)C(=O)C3=C(O)c4c(O)cccc4[C@@](C)(O)C3[C@H](O)C12 (stereo partly specified) | -66.9* | -9.3 | nt | 6.4 | -3.0
COc1ccccc1-n1c(-c2ccccc2Br)nc2ccccc2c1=O | -0.9 | 0.6 | nt | 9.4 | 1.8
COc1ccc(CNCCc2c(C)[nH]c3ccc(OC(F)(F)F)cc23)c(OC)c1 | ? | -12.3 | nt | -77.7* | 4.2
C[C@H](N)[C@H](O)c1ccc(O)c(O)c1 | nt | nt | 4.47µM* | nt | nt
CN(C)CCN(Cc1ccccc1)c1ccnc(N(C)C)c1C#N | 5.9 | -8.9 | ? | 2.1 | 4.0
O=C(N/N=C/c1c(O)n(Cc2ccc(F)cc2)c(=S)[nH]c1=O)c1ccncc1 | -66.8* | ? | ? | -8.9 | 0.8
O=c1[nH]c(=S)n(Cc2ccc(F)cc2)c(O)c1/C=N/N1CCCCCC1 | -5.9 | 0.6 | -6.3% | 3.4 | 25.4
Fc1ccc(CN2CCN(c3ccc(Cl)cc3)CC2)cc1 | nt | 0.0 | -5.4% | -20.3 | 40.1
Cc1ccc2c(c1)C1CN(C)CCC1N2C(=O)COc1ccc(S(=O)(=O)N2CCOCC2)cc1 (stereo unspecified) | 7.0 | 0.4 | 5.0% | 11.8 | 3.3
Cc1cc(OCC(=O)OC(C)(C)C)c2c3c(c(=O)oc2c1)CCC3 | 0.0 | 14.5 | 4.47µM* | -5.0 | 7.0
Cc1cccc(CN2CCN(c3ccc(Cl)cc3)CC2)c1 | nt | -19.0 | 22.4µM* | -2.4 | 19.8
O=c1[nH]c(=S)n(Cc2ccc(F)cc2)c(O)c1C=NCCCn1ccnc1 | 0.0 | 7.6 | 11.0% | -84.2* | -37.0
